The values below come from PubChem BioAssay.

Assay [1] can be described thus: antimalarial activity against Dd2 strain (AID 2302;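 active = growth inhibition above 50% at the single 2 µM test dose, taken to imply half-maximal potency below 2 µM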;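 also: 0% = DMSO untreated growth and 100% = chloroquine plus artemisinin killed control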). The settings on record: P. falciparum Dd2 in RBCs, LDH growth readout, 72 h; at 2 µM; stronger effect = higher value.
The nature of assay [2]: human hepatoma cell viability loss – ATP luminescence, cytotoxicity control for P. falciparum antimalarial project, primary screen (AID 2303;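 active = inhibition above 50%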;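 also: 0% = DMSO wells and 100% = digitonin-killed cells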). The note with it: HepG2 viability, 24-48 h, at 10 µM, stronger effect = higher value.
In assay [3] the target is L-lactate dehydrogenase (Plasmodium falciparum (isolate CDC / Honduras)) (UniProt Q27743). The assay is described as follows: PfLDH activity inhibition – cell lysate, 3D7 strain, counter-screen for P. falciparum growth inhibition project (AID 2304).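 Also: 0% = vehicle and 100% = reference inhibitor.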 The settings on record: P. falciparum 3D7 crude extract, LDH APAD/NBT absorbance; at 2 µM; stronger effect = higher value. (In general: Counterscreens check selectivity or assay interference.)
L-lactate dehydrogenase (Plasmodium falciparum (isolate CDC / Honduras)), sequence (Q27743 whole entry, looked up): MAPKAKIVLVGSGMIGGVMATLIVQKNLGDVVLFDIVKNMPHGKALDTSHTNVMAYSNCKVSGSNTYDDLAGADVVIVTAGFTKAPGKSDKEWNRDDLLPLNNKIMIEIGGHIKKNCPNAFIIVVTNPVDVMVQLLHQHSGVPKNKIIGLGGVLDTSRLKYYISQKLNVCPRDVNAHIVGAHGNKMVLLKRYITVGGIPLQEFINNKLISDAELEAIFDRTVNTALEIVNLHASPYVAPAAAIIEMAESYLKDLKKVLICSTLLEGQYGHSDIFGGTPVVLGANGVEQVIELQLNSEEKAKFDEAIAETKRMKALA

The nature of assay [4]: inhibition of 3D7 malaria parasite growth – strain 3D7 (AID 2306).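 Also: 0% = DMSO wells and 100% = chloroquine plus artemisinin control wells.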 The note with it: P. falciparum 3D7 erythrocytic growth, LDH absorbance, 72 h; at 2 µM; stronger effect = higher value.
For assay [5], the target named is Calcium-dependent protein kinase 1 (Plasmodium falciparum (isolate 3D7)) (UniProt P62344). The assay can be described thus: PfCDPK1 kinase inhibitors, biochemical, TCAMS library (AID 1159585; cut-off not given, nearly all actives have IC50 up to about 0.98 µM;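 also: inhibitors leave more ATP so luminescence rises with inhibition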). The settings on record: recombinant PfCDPK1, Kinase-Glo ATP depletion luminescence.
Calcium-dependent protein kinase 1 (Plasmodium falciparum (isolate 3D7)), sequence (P62344 whole entry, looked up): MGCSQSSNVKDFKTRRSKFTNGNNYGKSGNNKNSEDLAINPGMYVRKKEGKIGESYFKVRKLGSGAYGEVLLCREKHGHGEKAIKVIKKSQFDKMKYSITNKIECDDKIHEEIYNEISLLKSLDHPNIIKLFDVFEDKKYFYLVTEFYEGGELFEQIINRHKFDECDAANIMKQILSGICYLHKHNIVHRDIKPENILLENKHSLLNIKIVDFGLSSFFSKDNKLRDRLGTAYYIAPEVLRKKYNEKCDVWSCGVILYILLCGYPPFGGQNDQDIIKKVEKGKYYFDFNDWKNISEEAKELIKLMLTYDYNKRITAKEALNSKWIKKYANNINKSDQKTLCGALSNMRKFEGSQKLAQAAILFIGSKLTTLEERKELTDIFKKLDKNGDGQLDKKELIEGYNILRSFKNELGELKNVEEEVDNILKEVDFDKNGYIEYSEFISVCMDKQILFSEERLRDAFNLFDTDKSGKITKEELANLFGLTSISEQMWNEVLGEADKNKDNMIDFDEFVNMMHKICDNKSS
Assay [6] has as its target Plasmodium falciparum protein kinase 6 (PK6, PF3D7_1337100) (UniProt Q8IDW1). The assay is described as follows: PfPK6 kinase inhibitors, biochemical, TCAMS library (AID 1159586). The note with it: recombinant PfPK6, Kinase-Glo ATP depletion luminescence. In general terms: Kinase-Glo measures the ATP left after a reaction by luminescence.
In assay [7] the target is Protein kinase 7 (PK7), Plasmodium falciparum 3D7 (PF3D7_0213400) (UniProt Q7YTF7). The assay can be described thus: inhibition of Plasmodium PK7 catalytic activity – biochemical, TCAMS antimalarial set, Kinase-Glo luminescence (AID 1159587). The settings on record: recombinant PfPK7, Kinase-Glo ATP depletion luminescence.
Protein kinase 7 (PK7), Plasmodium falciparum 3D7 (PF3D7_0213400), sequence (Q7YTF7 1-343): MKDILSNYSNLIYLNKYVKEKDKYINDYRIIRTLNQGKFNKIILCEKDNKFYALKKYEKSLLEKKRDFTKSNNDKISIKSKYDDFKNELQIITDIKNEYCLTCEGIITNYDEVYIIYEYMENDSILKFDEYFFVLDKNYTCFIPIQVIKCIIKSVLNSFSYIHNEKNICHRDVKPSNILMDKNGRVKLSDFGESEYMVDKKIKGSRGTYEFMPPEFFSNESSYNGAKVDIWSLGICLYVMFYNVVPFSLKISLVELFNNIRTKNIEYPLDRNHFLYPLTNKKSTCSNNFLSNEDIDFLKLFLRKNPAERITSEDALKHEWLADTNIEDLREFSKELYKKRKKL
For assay [8], the target named is Calcium-dependent protein kinase 4 (Plasmodium falciparum (isolate 3D7)) (UniProt Q8IBS5). The assay is described as follows: PfCDPK4 kinase inhibitors, biochemical, TCAMS library (AID 1159588; cut-off not given, nearly all actives have IC50 up to about 0.91 µM). The settings on record: recombinant PfCDPK4, Kinase-Glo ATP depletion luminescence.
Calcium-dependent protein kinase 4 (Plasmodium falciparum (isolate 3D7)), sequence (Q8IBS5 whole entry, looked up): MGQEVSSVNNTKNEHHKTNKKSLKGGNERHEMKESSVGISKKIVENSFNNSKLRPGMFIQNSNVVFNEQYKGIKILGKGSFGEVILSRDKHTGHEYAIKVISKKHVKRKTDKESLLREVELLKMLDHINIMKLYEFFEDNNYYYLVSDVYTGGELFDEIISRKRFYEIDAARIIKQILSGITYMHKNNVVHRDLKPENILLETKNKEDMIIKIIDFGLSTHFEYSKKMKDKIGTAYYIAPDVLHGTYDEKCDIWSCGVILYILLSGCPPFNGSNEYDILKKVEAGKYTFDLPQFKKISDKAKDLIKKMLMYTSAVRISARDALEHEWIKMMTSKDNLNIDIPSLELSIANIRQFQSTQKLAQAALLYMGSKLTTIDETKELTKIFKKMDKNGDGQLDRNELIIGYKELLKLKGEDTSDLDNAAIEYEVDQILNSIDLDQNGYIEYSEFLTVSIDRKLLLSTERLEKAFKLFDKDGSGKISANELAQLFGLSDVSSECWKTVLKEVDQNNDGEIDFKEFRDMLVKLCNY

Molecules are shown by their SMILES. Unmarked numbers belong to inactive results. For some assays here: Potency and affinity values are given separately. Activity calls are given as the source filed them. Unless noted, no rule for the calls is given here.

Plasmodium falciparum protein kinase 6 (PK6, PF3D7_1337100), sequence (Q8IDW1 1-305): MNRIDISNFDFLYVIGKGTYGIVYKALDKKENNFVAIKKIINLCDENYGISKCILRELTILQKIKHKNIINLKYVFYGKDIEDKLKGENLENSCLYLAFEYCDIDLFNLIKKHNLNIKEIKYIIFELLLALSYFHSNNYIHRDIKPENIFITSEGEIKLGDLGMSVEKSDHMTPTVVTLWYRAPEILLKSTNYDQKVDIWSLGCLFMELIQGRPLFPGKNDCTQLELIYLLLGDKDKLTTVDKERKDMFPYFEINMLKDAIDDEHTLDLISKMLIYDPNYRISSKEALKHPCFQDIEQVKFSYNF

Turning to `CCNc1cc(CCCC(=O)OCC)nc(Nc2ccc(C)cc2)n1`, the growth inhibition in assay [1] is 63% (active); in assay [4], 101% (active). In addition, the inhibition in assay [2] is 17%; in assay [3], -4%. For the same molecule, the result in assay [5], in assay [6], in assay [7] and in assay [8] was inactive.
On to `Cc1ccccc1C1CCN(c2ccc(C(=O)NC3CC3)cn2)CC1`, for which the growth inhibition in assay [1] and in assay [4] was 95% (active) in each case. The inhibition in assay [2] is 17%; in assay [3] it was -2%. Moreover, the outcome in assay [5], in assay [6], in assay [7] and in assay [8] was inactive.
Regarding `CC(C)CNCc1ccc(-c2cccc(CN(CCN(C)C)C(=O)CCC3CCCC3)c2)cc1`, the growth inhibition in assay [1] was 81% (active); in assay [4], 100% (active). Besides, the inhibition is 56% (active) in assay [2] and -11% in assay [3]. Besides, the outcome in assay [5], in assay [6], in assay [7] and in assay [8] was inactive.
For `Fc1cccc2sc(Nc3nc(-c4ccccn4)cs3)nc12`, the growth inhibition was 97% (active) in assay [1] and 95% (active) in assay [4]. The inhibition is 30% in assay [2] and 6% in assay [3]. Also, the result in assay [5], in assay [6], in assay [7] and in assay [8] was inactive.
Consider `Cc1ccc2nc(NC#N)[nH]c2c1`, for which the growth inhibition in assay [1] was -3%; in assay [4], 96% (active). Also, the inhibition in assay [2] is 7%; in assay [3] it was 2%. Further, the outcome in assay [5], in assay [6], in assay [7] and in assay [8] was inactive.
As to `CCOc1ccc(OCC(=O)Nc2nc(-c3ccc(OC)cc3)c(C)s2)cc1`, the values for the growth inhibition in assay [1] and in assay [4] were 98% (active) and 99% (active), respectively. Further, the inhibition in assay [2] was -7%; in assay [3], -8%. Moreover, the outcome in assay [5], in assay [6], in assay [7] and in assay [8] was inactive.
On to `O=C(Nc1cccnc1)c1cc(-c2cc(Cl)ccc2O)n[nH]1`, for which the growth inhibition was 85% (active) in assay [1] and 98% (active) in assay [4]. In addition, the inhibition in assay [2] is 7%; in assay [3], 6%. Besides, the outcome in assay [5], in assay [6], in assay [7] and in assay [8] was inactive.
Take `CCC(C)NC(=O)CN1CN(c2ccccc2)C2(CCN(C(=O)c3ccc4ccccc4c3)CC2)C1=O` (configuration not stated): the results for the growth inhibition in assay [1] and in assay [4] were 78% (active) and 95% (active), respectively. The inhibition in assay [2] was -6%; in assay [3] it was -2%. Besides, the outcome in assay [5], in assay [6], in assay [7] and in assay [8] was inactive.
As to `COc1ccc(CN2CCN(CCCCNC(=O)c3ccc(NC(=O)c4ccc(Cl)cc4)cc3)CC2)c(OC)c1`, the growth inhibition in assay [1] was 0%; in assay [4], 94% (active). Moreover, the inhibition is 25% in assay [2] and -6% in assay [3]. Besides, the result in assay [5], in assay [6], in assay [7] and in assay [8] was inactive.
As to `CCN(CCCN1CCCCC1)c1cc(C)nc(Nc2ccc(Cl)cc2)n1`, the growth inhibition was 82% (active) in assay [1] and 101% (active) in assay [4]. The results for the inhibition in assay [2] and in assay [3] were 23% and -2%, respectively. The result in assay [5], in assay [6], in assay [7] and in assay [8] was inactive.
Take `CCc1cc2c(Sc3nnc(N)s3)ncnc2s1`: the growth inhibition was 65% (active) in assay [1] and 99% (active) in assay [4]. Further, the inhibition is -20% in assay [2] and -4% in assay [3]. Also, the result in assay [5], in assay [6], in assay [7] and in assay [8] was inactive.
In the case of `Cc1[nH]c(C)c(-c2ccc(-c3cccc(Cl)c3)nc2)c(=O)c1Cl`, the growth inhibition in assay [1] and in assay [4] was 97% (active) each time. Further, the inhibition in assay [2] was 15%; in assay [3], 0%. Moreover, the result in assay [5], in assay [6], in assay [7] and in assay [8] was inactive.
In the case of `Cc1[nH]c(C)c(-c2ccc(-c3ccccc3)nc2)c(=O)c1Br`, the growth inhibition in assay [1] is 95% (active); in assay [4] it was 96% (active). Besides, the results for the inhibition in assay [2] and in assay [3] were -3% and -1%, respectively. Besides, the result in assay [5], in assay [6], in assay [7] and in assay [8] was inactive.
With `Cc1cc(N(C)C2CCN(C)C2)nc(Nc2ccc(Cl)cc2)n1` (configuration not stated), the figures for the growth inhibition in assay [1] and in assay [4] were 88% (active) and 100% (active), respectively. The inhibition is 8% in assay [2] and 0% in assay [3]. Further, the result in assay [5], in assay [6], in assay [7] and in assay [8] was inactive.
As to `CC(C)CCN1CCC(Oc2ccc(NC(=O)c3ccco3)cc2Cl)CC1`, the growth inhibition in assay [1] was 93% (active); in assay [4], 95% (active). In addition, the results for the inhibition in assay [2] and in assay [3] were 1% and 3%, respectively. Besides, the result in assay [5], in assay [6], in assay [7] and in assay [8] was inactive.
`CC(C)(C)N1CCC(N(Cc2ccc(-c3ccc(C(F)(F)F)cc3)cc2)C(=O)Cn2c(CCc3cccc(F)c3F)cc(=O)c3ccccc32)CC1`: the growth inhibition in assay [1] was 97% (active); in assay [4] it was 100% (active). Besides, the inhibition in assay [2] is 100% (active); in assay [3] it was 4%. Further, the result in assay [5], in assay [6], in assay [7] and in assay [8] was inactive.
As to `O=C(Nc1ccc(-c2cccc(-c3nc4ccccc4[nH]3)c2)cc1)Nc1ccc(F)c(F)c1F`, the values for the growth inhibition in assay [1] and in assay [4] were 96% (active) and 100% (active), respectively. The inhibition in assay [2] was 74% (active); in assay [3], 5%. The outcome in assay [5], in assay [6], in assay [7] and in assay [8] was inactive.
Take `CS(=O)(=O)NCCCNCc1cccc(-c2cccc(-c3nc4ccc(C(F)(F)F)cc4[nH]3)c2)c1`: the growth inhibition was 100% (active) in assay [1] and 99% (active) in assay [4]. Further, the inhibition was 17% in assay [2] and 5% in assay [3]. For the same molecule, the result in assay [5], in assay [6], in assay [7] and in assay [8] was inactive.
For `FC(F)(F)c1ccc2nccc(NN=Cc3cccnc3)c2c1`, the growth inhibition in assay [1] was 40%; in assay [4], 101% (active). Also, the values for the inhibition in assay [2] and in assay [3] were -9% and -8%, respectively. For the same molecule, the outcome in assay [5], in assay [6], in assay [7] and in assay [8] was inactive.

What is called inhibition is the relative decrease from the control value, in per cent.
